From PubChem BioAssay AID720597 (Broad Institute, 2013)
Results with a measured potency or affinity are listed apart. The source made the active and inactive calls.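 How the source made its calls: active means fitted half-maximal dose no more than twice the top valid tested dose, for compounds that lower signal; inconclusive means fit invalid, or curve flat with activity between -70 and -30; inactive means potency past limit, curve flat within ±30, or signal increasing.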

target: NAD-dependent protein deacylase sirtuin-5, mitochondrial (Homo sapiens) (UniProt Q9NXA8); test: blockers of sirtuin-5 peptide desuccinylation – biochemical, fluorescence imaging, cherry-pick, set 6, dose response (AID 720597); settings: Purified SirT5, succinyl-peptide-AMC/trypsin fluorescence; series mostly up to 15 µM; activity change, negative = inhibition: at the top concentration;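 further: lower AMC signal can also come from blocking the trypsin step; 0% = median of neutral control wells and -100% = median of positive control wells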
Sequence (Q9NXA8 whole entry, looked up): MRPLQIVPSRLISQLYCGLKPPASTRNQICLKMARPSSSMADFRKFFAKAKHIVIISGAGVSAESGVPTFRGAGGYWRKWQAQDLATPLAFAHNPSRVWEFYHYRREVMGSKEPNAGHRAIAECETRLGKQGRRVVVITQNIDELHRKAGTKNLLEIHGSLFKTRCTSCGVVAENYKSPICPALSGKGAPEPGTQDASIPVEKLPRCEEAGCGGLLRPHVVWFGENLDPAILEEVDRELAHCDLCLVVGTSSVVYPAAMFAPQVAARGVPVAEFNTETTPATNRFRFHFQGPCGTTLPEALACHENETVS

Activity change, negative = inhibition, inactive:
C[C@@H]1CN([C@@H](C)CO)C(=O)c2cc(C#CCN(C)C)cnc2O[C@@H]1CN(C)Cc1ccncc1 -5.47%
C[C@@H]1CN([C@@H](C)CO)S(=O)(=O)c2ccc(C#CC(C)(C)O)cc2O[C@H]1CN(C)Cc1ccc(F)cc1 9.62%
C[C@H](CO)N1C[C@H](C)[C@@H](CN(C)S(=O)(=O)c2ccccc2)Oc2c(cccc2N(C)C)C1=O 2.92%
C[C@H]1CN([C@@H](C)CO)S(=O)(=O)c2ccc(C#CC3CC3)cc2O[C@@H]1CN(C)Cc1ccccc1F -7.85% [at 16 µM]
C[C@@H]1CCCCO[C@H](CN(C)Cc2ccc(C(=O)O)cc2)[C@H](C)CN([C@H](C)CO)C(=O)c2cc(NS(=O)(=O)c3cccs3)ccc2O1 -13.8%
CC(C)CC#Cc1ccc2c(c1)O[C@H](CN(C)C(=O)C1CCCCC1)[C@@H](C)CN([C@H](C)CO)S2(=O)=O 9.78%
CNC[C@@H]1Oc2ccc(NC(=O)Nc3ccc(F)cc3)cc2CC(=O)N([C@@H](C)CO)C[C@@H]1C 12.6%
C[C@H](CO)N1C[C@H](C)[C@@H](CN(C)Cc2ccc(C(F)(F)F)cc2)Oc2ccc(NS(=O)(=O)c3ccc(F)cc3)cc2CC1=O -8.64%
C[C@H]1CN([C@@H](C)CO)S(=O)(=O)c2ccc(-c3cccc(F)c3)cc2O[C@@H]1CN(C)C(=O)Nc1cc(F)ccc1F -33.1%
O=S(=O)(c1ccc(F)cc1)N1CCCCN2[C@@H](CO)[C@H](c3ccc(C#CC4CCCC4)cc3)[C@@H]2C1 -0.632%
COc1ccc(S(=O)(=O)N(C)C[C@@H]2Oc3cc(C#CC4CCCC4)ccc3S(=O)(=O)N([C@H](C)CO)C[C@H]2C)cc1 -14.8%
